# According to PMC7862700, “An all-to-all approach to the identification of sequence-specific readers for epigenetic DNA modifications on cytosine”:
# Key:
# Test in all cases: DAPPL (digital affinity profiling via proximity ligation, sequencing); 10 mM Tris-HCl pH 7.5, 50 mM NaCl, 1 mM DTT, 4% glycerol, room temperature, 30 min; GST-TFs on glutathione beads, 16-mer random dsDNA library, 0.1% formaldehyde crosslink after washing; high values mean tight binding
# Conditions in all cases: protein: recombinant; tags: N-terminal GST; dsDNA, one strand shown
# ELK1 = target: T1, ELK1 (Homo sapiens, UniProt P19419 1-428)
# T1 sequence: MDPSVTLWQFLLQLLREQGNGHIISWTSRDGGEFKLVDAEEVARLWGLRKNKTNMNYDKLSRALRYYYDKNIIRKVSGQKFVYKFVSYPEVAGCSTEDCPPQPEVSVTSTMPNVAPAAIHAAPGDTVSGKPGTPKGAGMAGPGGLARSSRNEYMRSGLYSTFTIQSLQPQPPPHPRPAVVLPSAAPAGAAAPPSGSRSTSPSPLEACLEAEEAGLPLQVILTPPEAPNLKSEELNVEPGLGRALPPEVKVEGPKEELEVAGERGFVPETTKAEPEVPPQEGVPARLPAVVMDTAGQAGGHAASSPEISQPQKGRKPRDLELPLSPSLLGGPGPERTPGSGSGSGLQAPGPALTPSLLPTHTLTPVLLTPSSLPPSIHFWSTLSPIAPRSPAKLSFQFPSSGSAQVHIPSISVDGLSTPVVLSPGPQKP
# How it was run: (§1)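 Yeast served to express human transcription factors as GST fusions, which were then captured on glutathione beads and labelled with DNA barcodes. Pooled with a tag-only sample, they were incubated with 200 nmole of a 16-mer random double-stranded DNA library for 30 min at room temperature in Tris/NaCl/DTT/glycerol buffer, washed, crosslinked with 0.1% formaldehyde, ligated by proximity, amplified by PCR and sequenced. Dividing each hexamer's read frequency for a factor by its frequency for the tag-only sample gives the binding signal.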
# GABPA = target: T2, GABPA (Homo sapiens, UniProt Q06546 1-454)
# T2 sequence: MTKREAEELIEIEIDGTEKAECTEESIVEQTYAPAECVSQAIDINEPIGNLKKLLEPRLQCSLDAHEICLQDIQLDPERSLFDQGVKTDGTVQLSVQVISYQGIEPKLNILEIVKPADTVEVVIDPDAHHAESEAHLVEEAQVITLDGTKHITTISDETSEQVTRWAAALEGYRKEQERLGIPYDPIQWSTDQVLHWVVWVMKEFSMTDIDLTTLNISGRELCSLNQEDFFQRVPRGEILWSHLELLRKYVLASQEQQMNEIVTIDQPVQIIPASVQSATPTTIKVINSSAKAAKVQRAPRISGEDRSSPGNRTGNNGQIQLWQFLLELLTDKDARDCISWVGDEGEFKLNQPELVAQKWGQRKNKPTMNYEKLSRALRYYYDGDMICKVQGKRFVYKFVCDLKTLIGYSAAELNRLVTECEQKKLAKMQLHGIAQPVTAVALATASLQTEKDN
# How it was run: as §1
# ERG = target: T3, ERG (Homo sapiens, UniProt P11308 1-479)
# T3 sequence: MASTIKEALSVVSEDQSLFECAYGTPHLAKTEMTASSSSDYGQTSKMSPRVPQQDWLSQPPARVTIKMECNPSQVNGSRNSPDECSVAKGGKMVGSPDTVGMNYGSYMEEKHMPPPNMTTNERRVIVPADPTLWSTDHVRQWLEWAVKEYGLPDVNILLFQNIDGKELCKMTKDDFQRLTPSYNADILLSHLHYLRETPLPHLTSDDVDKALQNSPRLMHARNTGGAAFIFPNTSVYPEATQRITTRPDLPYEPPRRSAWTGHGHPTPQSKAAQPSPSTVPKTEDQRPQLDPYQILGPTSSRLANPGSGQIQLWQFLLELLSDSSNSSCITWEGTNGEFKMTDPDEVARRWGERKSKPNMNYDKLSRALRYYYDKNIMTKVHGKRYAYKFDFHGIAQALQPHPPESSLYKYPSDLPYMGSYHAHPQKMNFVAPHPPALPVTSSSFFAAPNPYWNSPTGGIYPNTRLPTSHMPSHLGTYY
# How it was run: as §1
# EHF = target: T4, EHF (Homo sapiens, UniProt Q9NZC4 1-300)
# T4 sequence: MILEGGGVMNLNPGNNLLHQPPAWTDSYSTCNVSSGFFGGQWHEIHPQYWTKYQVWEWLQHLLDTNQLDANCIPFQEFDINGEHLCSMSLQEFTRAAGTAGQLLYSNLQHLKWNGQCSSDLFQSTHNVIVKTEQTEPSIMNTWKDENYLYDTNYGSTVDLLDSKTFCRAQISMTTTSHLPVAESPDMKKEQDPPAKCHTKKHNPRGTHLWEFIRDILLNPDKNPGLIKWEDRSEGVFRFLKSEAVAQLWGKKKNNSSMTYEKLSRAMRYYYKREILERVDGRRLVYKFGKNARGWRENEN
# How it was run: as §1
# SPI1 = SPI1 (Homo sapiens, UniProt P17947 1-270)
# How it was run: as §1
# SPIB = SPIB (Homo sapiens, UniProt Q01892 1-262)
# How it was run: as §1
# ELF3 = target: T5, ELF3 (Homo sapiens, UniProt P78545 1-371)
# T5 sequence: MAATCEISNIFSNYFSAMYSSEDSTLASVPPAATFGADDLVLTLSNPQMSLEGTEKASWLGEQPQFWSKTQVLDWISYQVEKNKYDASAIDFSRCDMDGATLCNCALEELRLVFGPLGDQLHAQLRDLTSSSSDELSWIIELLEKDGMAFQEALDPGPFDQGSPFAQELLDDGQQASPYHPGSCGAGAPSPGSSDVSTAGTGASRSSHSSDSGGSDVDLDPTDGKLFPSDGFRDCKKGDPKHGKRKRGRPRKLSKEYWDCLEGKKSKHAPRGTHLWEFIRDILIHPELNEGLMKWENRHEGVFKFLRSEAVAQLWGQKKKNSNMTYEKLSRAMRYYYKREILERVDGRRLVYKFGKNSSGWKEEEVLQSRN
# How it was run: as §1
# ERF = target: T6, ERF (Homo sapiens, UniProt P50548 1-548)
# T6 sequence: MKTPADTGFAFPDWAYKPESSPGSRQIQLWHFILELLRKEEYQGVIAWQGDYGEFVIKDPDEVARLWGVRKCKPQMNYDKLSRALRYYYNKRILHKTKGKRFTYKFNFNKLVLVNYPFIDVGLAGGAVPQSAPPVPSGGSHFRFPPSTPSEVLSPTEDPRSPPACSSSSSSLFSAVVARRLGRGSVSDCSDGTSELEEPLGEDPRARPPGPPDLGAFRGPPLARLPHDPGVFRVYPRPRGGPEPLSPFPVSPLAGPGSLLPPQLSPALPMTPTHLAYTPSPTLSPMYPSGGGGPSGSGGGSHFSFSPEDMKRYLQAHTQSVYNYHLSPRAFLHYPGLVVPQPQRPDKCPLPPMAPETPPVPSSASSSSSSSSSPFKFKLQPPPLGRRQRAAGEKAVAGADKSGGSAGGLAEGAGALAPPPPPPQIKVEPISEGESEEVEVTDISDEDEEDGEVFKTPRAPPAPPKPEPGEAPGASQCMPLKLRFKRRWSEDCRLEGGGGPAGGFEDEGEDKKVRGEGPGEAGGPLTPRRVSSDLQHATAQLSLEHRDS
# How it was run: as §1
# ETV3L = target: T7, ETV3L (Homo sapiens, UniProt Q6ZN32 1-361)
# T7 sequence: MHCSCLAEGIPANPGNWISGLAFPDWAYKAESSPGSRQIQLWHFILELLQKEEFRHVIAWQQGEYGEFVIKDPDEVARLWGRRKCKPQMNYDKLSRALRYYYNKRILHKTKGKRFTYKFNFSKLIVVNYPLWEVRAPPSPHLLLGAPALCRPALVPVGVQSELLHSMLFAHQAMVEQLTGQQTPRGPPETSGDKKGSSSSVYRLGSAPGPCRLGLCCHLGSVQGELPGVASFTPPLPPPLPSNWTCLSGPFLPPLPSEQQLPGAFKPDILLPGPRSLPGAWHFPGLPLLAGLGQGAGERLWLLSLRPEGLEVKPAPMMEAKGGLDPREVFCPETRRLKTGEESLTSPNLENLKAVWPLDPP
# How it was run: as §1
# ETV7 = target: T8, ETV7 (Homo sapiens, UniProt Q9Y603 1-341)
# T8 sequence: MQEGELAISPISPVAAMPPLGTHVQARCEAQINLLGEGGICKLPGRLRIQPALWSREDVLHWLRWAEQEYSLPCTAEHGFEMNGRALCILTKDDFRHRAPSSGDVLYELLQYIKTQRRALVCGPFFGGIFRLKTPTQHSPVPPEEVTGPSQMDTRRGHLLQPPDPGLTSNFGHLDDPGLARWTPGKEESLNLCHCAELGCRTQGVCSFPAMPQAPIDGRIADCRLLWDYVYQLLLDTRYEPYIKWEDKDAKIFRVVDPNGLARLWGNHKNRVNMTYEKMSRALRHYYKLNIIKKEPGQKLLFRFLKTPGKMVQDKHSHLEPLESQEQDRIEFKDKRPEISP
# How it was run: as §1
# ETV3 = target: T9, ETV3 (Homo sapiens, UniProt P41162-2 1-143)
# T9 sequence: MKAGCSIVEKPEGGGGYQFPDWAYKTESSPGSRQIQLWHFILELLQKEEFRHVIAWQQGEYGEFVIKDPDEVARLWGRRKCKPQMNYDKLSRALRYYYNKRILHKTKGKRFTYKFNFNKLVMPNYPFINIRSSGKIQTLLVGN
# How it was run: as §1
# ETV6 = ETV6 (Homo sapiens, UniProt P41212 1-452)
# How it was run: as §1
# ELF1 = ELF1 (Homo sapiens, UniProt P32519 1-619)
# How it was run: as §1
# ELK3 = target: T10, ELK3 (Homo sapiens, UniProt P41970 1-407)
# T10 sequence: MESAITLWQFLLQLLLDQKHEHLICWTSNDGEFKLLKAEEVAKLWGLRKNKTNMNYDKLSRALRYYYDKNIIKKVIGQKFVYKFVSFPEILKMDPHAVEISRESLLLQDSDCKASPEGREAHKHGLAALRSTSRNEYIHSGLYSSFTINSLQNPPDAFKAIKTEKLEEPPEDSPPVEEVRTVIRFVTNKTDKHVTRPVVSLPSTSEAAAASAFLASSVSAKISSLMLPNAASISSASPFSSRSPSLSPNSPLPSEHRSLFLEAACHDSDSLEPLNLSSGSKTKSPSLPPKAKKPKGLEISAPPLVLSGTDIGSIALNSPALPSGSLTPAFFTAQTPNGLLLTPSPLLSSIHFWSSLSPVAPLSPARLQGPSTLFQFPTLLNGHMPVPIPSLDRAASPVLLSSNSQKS
# How it was run: as §1
# SPIC = target: T11, SPIC (Homo sapiens, UniProt Q8N5J4 1-248)
# T11 sequence: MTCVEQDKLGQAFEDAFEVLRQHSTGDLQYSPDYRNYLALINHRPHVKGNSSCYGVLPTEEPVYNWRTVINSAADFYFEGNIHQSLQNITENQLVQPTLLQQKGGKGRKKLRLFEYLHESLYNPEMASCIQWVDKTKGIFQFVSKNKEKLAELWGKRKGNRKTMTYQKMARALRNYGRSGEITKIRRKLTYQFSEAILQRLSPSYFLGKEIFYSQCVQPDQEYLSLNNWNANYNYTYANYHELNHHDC
# How it was run: as §1
# ELF4 = ELF4 (Homo sapiens, UniProt Q99607 1-663)
# How it was run: as §1
# ELK4 = target: T12, ELK4 (Homo sapiens, UniProt P28324-2 1-405)
# T12 sequence: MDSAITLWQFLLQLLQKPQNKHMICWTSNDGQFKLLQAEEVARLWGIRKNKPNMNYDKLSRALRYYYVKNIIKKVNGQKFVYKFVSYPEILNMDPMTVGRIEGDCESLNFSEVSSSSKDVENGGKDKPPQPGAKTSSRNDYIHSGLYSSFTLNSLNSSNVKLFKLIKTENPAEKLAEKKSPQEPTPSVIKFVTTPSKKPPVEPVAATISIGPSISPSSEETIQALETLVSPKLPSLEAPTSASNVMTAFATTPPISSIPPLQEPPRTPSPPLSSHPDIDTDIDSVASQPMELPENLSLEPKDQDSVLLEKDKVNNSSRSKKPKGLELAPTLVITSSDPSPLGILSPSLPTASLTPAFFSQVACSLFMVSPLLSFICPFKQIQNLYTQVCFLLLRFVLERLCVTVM
# How it was run: as §1
# ETV1 = ETV1 (Homo sapiens, UniProt P50549 1-477)
# How it was run: as §1
# SPIB, sequence (Q01892 whole entry): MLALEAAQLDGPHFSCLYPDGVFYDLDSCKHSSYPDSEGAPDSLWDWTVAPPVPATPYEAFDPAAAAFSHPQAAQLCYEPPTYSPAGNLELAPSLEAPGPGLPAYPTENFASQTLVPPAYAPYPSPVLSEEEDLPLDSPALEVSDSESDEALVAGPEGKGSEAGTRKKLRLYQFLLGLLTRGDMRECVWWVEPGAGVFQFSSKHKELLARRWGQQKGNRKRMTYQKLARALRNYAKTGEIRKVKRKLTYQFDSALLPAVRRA
# ETV6, sequence (P41212 whole entry): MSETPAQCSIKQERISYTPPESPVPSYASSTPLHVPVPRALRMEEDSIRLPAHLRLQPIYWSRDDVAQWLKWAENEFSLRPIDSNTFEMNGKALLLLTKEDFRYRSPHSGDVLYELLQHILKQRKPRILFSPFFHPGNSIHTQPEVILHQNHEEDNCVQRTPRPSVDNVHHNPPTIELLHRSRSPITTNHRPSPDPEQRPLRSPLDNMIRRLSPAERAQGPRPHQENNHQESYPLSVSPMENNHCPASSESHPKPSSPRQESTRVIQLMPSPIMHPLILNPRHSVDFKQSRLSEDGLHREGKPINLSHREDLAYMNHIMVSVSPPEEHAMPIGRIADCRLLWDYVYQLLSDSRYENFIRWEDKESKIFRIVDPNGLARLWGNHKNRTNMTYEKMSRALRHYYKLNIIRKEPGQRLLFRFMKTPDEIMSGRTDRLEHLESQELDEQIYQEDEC
# ETV1, sequence (P50549 whole entry): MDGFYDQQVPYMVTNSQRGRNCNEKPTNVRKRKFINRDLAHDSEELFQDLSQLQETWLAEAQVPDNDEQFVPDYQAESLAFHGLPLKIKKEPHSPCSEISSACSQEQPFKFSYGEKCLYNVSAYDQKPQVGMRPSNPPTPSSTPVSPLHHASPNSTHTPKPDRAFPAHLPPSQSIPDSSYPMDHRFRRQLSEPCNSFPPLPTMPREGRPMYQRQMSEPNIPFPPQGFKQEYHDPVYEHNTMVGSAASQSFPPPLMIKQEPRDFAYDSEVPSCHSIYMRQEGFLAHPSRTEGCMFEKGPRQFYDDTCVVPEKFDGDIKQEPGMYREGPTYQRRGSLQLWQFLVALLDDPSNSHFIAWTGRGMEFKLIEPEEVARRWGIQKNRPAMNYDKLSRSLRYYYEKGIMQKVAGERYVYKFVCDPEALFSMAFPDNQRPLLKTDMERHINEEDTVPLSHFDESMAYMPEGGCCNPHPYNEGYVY
# ELF1, sequence (P32519 whole entry): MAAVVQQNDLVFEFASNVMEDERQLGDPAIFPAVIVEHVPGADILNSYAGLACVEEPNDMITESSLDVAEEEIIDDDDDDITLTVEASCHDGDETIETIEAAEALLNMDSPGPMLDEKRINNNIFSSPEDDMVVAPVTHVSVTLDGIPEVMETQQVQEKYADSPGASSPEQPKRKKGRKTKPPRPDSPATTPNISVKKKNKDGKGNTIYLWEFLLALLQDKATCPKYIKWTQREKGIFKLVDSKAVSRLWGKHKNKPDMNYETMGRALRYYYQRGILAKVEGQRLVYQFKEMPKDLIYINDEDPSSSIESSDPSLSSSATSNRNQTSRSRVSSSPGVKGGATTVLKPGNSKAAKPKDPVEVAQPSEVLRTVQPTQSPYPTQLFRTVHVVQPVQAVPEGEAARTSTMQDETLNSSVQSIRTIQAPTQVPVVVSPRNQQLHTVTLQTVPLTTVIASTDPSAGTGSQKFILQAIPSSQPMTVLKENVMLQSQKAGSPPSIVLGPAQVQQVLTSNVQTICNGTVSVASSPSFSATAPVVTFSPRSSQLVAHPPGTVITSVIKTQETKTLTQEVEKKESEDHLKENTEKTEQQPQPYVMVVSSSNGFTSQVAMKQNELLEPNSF
# ELF4, sequence (Q99607 whole entry): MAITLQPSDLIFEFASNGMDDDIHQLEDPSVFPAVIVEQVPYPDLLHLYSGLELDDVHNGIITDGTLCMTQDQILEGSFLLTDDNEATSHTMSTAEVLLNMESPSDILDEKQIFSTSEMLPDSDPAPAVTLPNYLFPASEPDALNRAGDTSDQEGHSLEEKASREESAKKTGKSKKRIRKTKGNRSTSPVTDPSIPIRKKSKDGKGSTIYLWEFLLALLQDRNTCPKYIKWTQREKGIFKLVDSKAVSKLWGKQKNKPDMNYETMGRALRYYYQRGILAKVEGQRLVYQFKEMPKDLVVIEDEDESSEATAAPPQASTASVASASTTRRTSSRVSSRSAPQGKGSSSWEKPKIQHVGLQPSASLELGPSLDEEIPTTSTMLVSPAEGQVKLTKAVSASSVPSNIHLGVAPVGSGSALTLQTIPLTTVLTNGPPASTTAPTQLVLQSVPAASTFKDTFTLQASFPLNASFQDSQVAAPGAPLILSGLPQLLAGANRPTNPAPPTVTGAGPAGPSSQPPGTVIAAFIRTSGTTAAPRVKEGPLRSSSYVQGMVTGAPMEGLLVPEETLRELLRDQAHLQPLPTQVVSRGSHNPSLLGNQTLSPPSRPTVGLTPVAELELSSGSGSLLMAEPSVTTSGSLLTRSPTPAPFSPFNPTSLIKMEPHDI
Sequence,binding signal (ELK1),binding signal (GABPA),binding signal (ERG),binding signal (EHF),binding signal (SPI1),binding signal (SPIB),binding signal (ELF3),binding signal (ERF),binding signal (ETV3L),binding signal (ETV7),binding signal (ETV3),binding signal (ETV6),binding signal (ELF1),binding signal (ELK3),binding signal (SPIC),binding signal (ELF4),binding signal (ELK4),binding signal (ETV1)
GGGAAA,"1.05 fold enrichment (6-mer frequency, TF over GST control)","1.02 fold enrichment (6-mer frequency, TF over GST control)","1.03 fold enrichment (6-mer frequency, TF over GST control)","1.07 fold enrichment (6-mer frequency, TF over GST control)","1.05 fold enrichment (6-mer frequency, TF over GST control)","1.1 fold enrichment (6-mer frequency, TF over GST control)","1.03 fold enrichment (6-mer frequency, TF over GST control)","1.02 fold enrichment (6-mer frequency, TF over GST control)","1.05 fold enrichment (6-mer frequency, TF over GST control)","1.12 fold enrichment (6-mer frequency, TF over GST control)","1.03 fold enrichment (6-mer frequency, TF over GST control)","1.22 fold enrichment (6-mer frequency, TF over GST control)",,,,,,
CGCGCC,"1.01 fold enrichment (6-mer frequency, TF over GST control)","1.03 fold enrichment (6-mer frequency, TF over GST control)","1.03 fold enrichment (6-mer frequency, TF over GST control)","1.05 fold enrichment (6-mer frequency, TF over GST control)",,"1 fold enrichment (6-mer frequency, TF over GST control)","1.05 fold enrichment (6-mer frequency, TF over GST control)","1.1 fold enrichment (6-mer frequency, TF over GST control)","1.05 fold enrichment (6-mer frequency, TF over GST control)",,"1.09 fold enrichment (6-mer frequency, TF over GST control)","1 fold enrichment (6-mer frequency, TF over GST control)","1.06 fold enrichment (6-mer frequency, TF over GST control)","1.05 fold enrichment (6-mer frequency, TF over GST control)","1.23 fold enrichment (6-mer frequency, TF over GST control)","1.05 fold enrichment (6-mer frequency, TF over GST control)","1.15 fold enrichment (6-mer frequency, TF over GST control)","1.14 fold enrichment (6-mer frequency, TF over GST control)"
